# In ChEMBL document CHEMBL3988442, “University of Dundee, Small-Polar-MMV Screening Library” (2021):
# For some assays here: Results with a measured potency or affinity are listed apart.
# How the values were obtained:
# Design in all cases: scale not given: direction of the effect not stated beside the values
# [1] = target: Protein translocase subunit SecA (Escherichia coli (strain K12)) (UniProt P10408); experiment: Assay to Identify E. coli SecA ATPase Inhibitors; format: functional; settings: 30 µM
# [2] = target: T1, Ubiquitin-activating enzyme e1, putative (Leishmania donovani (strain BPK282A1)) (UniProt E9BSI1); experiment: Leishmania donovani Ubiquitin Activating Enzyme (LdE1); format: functional; settings: 30 µM
# T1 sequence (whole entry): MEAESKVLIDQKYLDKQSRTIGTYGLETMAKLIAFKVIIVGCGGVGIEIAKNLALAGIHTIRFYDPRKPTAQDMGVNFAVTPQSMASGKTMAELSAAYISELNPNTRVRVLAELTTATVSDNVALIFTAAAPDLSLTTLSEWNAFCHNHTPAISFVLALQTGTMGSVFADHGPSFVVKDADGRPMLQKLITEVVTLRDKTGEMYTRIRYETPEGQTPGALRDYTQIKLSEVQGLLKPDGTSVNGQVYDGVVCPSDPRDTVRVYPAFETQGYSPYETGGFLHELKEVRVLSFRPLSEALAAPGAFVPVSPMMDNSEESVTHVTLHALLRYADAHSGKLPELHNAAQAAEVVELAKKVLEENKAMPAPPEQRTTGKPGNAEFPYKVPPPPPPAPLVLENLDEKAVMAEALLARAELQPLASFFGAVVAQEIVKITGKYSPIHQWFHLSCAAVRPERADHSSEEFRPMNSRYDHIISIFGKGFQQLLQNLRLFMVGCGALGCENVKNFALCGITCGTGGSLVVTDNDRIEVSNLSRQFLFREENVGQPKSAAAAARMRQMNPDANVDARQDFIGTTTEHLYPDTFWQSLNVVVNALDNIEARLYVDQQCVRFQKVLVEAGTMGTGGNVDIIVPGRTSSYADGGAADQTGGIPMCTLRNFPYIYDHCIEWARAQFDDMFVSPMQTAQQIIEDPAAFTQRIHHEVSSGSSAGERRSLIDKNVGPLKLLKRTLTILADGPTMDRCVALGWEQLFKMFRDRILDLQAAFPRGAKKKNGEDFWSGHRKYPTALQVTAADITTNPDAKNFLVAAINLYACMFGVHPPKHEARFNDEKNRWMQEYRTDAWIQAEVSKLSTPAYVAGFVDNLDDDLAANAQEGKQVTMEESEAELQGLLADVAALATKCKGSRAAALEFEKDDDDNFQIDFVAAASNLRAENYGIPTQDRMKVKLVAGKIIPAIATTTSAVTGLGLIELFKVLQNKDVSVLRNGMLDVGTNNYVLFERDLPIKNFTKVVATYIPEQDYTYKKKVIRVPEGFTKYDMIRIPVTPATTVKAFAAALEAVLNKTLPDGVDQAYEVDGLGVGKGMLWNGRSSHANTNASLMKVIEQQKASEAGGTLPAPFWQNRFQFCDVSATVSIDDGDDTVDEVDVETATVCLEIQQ
# [3] = target: AMP-activated protein kinase, AMPK (Homo sapiens) (UniProt P54646+O43741+P54619+Q9UGJ0+Q9Y478+Q13131+Q9UGI9); experiment: AMP-dependent Kinase enzyme assay. An in vitro enzyme assay that detects ADP turnover that is directly proportional to AMPK activity. This uses naive AMPK that is activated during the assay with MK-8722; format: functional; settings: 30 µM
# [4] = target: Sialic acid-binding Ig-like lectin 9 (Homo sapiens) (UniProt Q9Y336); experiment: Hs-Siglec9 ALPHAscreen SOP 20170721; settings: 10 µM
# Trypanosoma cruzi = experiment: Trypanosoma cruzi phosphomannomutase and mannose-1-phosphate guanylyltransferase assay; format: functional; settings: 10 µM
# [5] = target: T2, Arginase-2, mitochondrial (Homo sapiens) (UniProt P78540); experiment: in vitro enzyme assay to detect the production of urea directly proportional to the activity of Arginase II; format: functional; settings: 33.3 µM; note: in the data most compounds retested in dose-response had high values
# T2 sequence (whole entry): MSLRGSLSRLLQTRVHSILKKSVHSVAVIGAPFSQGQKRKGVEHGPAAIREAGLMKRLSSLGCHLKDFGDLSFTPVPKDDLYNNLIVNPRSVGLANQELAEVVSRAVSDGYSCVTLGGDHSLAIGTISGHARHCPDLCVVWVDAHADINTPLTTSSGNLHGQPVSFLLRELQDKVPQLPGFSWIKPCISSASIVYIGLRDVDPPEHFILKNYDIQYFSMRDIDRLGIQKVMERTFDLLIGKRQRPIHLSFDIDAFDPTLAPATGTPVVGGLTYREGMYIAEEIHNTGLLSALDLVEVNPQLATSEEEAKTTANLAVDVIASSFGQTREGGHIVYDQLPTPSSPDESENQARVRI
# [6] = target: T3, Proteasome subunit beta (Trypanosoma cruzi) (UniProt O96673); experiment: Trypanosoma cruzi proteasome chymotrypsin-like activity (TcProtChymo) assay.; note: in the data most compounds retested in dose-response had high values; format: functional; settings: 9.37 µM
# T3 sequence (whole entry): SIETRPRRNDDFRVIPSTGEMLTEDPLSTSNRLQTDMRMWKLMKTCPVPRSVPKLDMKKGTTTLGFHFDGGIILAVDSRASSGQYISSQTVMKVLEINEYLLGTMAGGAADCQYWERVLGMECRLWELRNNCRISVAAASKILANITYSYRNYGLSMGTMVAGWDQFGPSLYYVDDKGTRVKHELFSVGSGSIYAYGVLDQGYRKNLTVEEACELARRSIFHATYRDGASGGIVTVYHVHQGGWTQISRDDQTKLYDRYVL
# Homo sapiens = species on record: Homo sapiens; experiment: To identify inhibition of the IFN signalling (Jak-Stat) pathway via expression of an eGFP reporter gene under the control of an IFN-stimulated response element (ISRE) containing MxA promoter.; format: functional; settings: 30 µM
# [7] = target: T4, Tyrosyl-tRNA synthetase, putative (Trypanosoma cruzi (strain CL Brener)) (UniProt Q4DSP6); experiment: Trypanosoma cruzi tyrosyl tRNA synthetase (TcYRS) _High Tyrosine SOP; format: functional; settings: 30 µM; note: in the data most compounds retested in dose-response had high values
# T4 sequence (whole entry): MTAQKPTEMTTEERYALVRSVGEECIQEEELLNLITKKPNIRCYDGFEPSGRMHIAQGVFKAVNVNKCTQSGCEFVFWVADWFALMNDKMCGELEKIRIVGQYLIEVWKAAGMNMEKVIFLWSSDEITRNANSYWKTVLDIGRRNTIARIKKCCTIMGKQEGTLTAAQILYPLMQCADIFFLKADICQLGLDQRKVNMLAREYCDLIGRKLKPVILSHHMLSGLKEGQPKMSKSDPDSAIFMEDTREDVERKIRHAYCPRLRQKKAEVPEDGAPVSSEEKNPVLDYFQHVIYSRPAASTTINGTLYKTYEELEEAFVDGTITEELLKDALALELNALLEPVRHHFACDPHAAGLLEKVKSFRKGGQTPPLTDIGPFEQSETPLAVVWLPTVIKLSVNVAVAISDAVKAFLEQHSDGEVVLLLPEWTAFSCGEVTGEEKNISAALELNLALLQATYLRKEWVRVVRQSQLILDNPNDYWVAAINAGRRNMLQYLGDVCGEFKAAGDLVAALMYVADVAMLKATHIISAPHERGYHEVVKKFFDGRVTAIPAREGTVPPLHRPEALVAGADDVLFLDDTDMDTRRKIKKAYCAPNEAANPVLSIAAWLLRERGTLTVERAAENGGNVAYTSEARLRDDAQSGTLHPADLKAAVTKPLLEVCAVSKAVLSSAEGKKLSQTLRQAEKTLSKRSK
# [8] = target: T4, Tyrosyl-tRNA synthetase, putative (Trypanosoma cruzi (strain CL Brener)); experiment: Trypanosoma cruzi tyrosyl tRNA synthetase (TcYRS) SOP; format: functional; settings: 30 µM
# [9] = target: Chromo domain-containing protein 1 (Saccharomyces cerevisiae (strain ATCC 204508 / S288c) (Baker's yeast)) (UniProt P32657); experiment: ScCHD-1 Enzyme Inhibition Assay; format: functional; settings: 30 µM; note: in the data most compounds retested in dose-response had high values
# Chain of Chromo domain-containing protein 1 (Saccharomyces cerevisiae (strain ATCC 204508 / S288c) (Baker's yeast)) (P32657 whole entry, the tested form may be a part): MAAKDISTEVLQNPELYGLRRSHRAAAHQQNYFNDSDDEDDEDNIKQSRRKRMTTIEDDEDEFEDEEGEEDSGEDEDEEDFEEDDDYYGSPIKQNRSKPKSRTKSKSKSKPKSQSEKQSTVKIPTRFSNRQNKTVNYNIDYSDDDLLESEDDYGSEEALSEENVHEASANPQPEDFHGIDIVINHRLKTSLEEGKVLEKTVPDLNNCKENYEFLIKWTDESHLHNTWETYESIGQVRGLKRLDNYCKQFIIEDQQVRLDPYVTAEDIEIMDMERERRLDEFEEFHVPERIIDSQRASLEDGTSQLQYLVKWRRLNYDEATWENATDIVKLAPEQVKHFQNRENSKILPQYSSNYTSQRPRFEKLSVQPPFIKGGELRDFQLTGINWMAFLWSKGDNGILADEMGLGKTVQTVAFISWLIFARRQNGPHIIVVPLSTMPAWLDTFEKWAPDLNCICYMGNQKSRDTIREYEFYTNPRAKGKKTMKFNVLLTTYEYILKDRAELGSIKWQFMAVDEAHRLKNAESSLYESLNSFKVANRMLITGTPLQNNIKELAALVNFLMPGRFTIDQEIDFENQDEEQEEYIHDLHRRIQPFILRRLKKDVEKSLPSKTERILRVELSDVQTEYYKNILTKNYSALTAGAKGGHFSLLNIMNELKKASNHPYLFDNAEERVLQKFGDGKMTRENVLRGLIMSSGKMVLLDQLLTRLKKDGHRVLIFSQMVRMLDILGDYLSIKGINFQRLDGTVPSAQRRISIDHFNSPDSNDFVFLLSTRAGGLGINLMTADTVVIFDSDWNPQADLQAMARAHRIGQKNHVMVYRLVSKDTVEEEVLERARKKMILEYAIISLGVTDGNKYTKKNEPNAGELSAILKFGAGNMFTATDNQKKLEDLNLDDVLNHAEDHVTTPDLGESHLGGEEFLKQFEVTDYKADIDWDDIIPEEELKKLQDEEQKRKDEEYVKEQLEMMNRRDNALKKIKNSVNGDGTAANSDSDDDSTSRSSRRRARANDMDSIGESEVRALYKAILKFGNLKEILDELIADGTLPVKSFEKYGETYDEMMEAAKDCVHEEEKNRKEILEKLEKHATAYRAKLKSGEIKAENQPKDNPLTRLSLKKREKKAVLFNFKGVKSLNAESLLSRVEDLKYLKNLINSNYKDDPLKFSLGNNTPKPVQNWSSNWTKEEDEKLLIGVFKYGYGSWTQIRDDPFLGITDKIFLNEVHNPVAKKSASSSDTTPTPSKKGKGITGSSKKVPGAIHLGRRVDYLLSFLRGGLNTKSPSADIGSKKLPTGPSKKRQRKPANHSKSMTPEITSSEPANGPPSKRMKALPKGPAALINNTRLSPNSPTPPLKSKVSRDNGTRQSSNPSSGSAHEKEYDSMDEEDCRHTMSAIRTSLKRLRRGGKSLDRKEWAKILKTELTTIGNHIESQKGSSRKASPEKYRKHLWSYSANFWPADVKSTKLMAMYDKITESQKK
# Chain of Sialic acid-binding Ig-like lectin 9 (Homo sapiens) (Q9Y336 whole entry): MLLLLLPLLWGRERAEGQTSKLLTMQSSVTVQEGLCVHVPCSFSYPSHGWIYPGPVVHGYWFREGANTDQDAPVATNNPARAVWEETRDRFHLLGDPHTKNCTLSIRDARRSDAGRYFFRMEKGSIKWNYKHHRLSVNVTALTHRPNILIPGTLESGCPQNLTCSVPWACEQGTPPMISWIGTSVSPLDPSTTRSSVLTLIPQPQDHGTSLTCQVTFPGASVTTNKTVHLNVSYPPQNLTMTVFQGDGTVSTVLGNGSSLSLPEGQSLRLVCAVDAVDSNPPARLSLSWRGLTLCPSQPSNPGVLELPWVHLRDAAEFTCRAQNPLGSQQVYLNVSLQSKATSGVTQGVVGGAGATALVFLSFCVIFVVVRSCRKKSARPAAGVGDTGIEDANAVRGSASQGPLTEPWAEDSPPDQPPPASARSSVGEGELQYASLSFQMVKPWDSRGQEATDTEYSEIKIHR
# Chain of Protein translocase subunit SecA (Escherichia coli (strain K12)) (P10408 whole entry): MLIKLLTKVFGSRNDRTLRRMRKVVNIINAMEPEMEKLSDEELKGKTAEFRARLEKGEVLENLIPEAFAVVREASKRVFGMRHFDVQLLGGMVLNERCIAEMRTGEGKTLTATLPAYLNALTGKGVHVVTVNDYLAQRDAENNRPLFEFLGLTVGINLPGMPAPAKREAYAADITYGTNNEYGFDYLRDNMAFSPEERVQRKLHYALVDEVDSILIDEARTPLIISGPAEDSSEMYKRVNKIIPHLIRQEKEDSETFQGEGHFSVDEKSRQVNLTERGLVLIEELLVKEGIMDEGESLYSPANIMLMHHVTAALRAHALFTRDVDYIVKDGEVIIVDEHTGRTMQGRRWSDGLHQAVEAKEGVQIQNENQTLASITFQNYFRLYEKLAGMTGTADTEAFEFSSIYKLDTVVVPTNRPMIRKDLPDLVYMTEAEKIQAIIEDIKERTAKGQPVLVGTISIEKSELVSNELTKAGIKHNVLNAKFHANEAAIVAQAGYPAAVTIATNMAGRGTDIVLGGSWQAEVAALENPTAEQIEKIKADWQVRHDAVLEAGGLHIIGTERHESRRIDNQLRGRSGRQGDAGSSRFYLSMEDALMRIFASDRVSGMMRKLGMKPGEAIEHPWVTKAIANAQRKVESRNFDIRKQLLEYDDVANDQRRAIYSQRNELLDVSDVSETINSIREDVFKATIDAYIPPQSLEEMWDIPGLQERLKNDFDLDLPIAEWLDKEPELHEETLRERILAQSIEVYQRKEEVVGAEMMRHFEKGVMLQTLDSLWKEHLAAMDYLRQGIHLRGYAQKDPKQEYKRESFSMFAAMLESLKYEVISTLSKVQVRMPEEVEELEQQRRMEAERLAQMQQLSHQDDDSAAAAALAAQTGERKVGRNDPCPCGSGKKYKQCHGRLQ
Compound,Percent Effect [1] [%],Percent Effect [2] [%],Percent Effect [3] [%],Percent Effect [4] [%],Percent Effect (Trypanosoma cruzi) [%],Percent Effect [5] [%],Percent Effect [6] [%],Percent Effect (Homo sapiens) [%],Percent Effect [7] [%],Percent Effect [8] [%],Percent Effect [9] [%]
Cn1cccc1C(=O)N1CCCC2(CCN(CCN3CCCC3)C2=O)C1 (stereo unspecified),-6.99,2.6,0.774,9.32,-1.48,-4.14,7.65,11.9,-2.15,-1.24,0.981
c1cc(C2CCCN2Cc2nnnn2C2CC2)cs1 (stereo unspecified),-2.2,4.17,-9.7,-8.8,-4.18,0,21.2,0.525,6.32,10.3,2.21
COc1ccc2c(c1)CCCN2Cc1nc2c(cnn2C)c(=O)[nH]1,-3.64,20.2,-9.32,-0.208,-2.36,2.28,3.52,3.6,9.36,16.5,-5.55
O=C(NC[C@H]1OC[C@@H]2CCN(Cc3ccco3)C[C@@H]21)c1ccsc1,-1.93,8.22,-0.185,8.5,4.17,-9.58,11.2,-6.7,6.25,8.64,-1.63
Cc1n[nH]c(C)c1C1CCCN1C(=O)NCCSC(C)(C)C (stereo unspecified),-2.09,0,3.06,-3.83,-1.37,-0.909,0.887,4.14,3.23,-2.5,-1.95
Cc1cccn2c(=O)cc(CN3CCCCC3Cn3cncn3)nc12 (stereo unspecified),-9.82,-2.7,-1.37,-1.48,-4.2,-1.74,9.53,-10.4,-1.07,-6.17,-6.48
CC(=O)N1CCCN(Cc2csc(-c3ncccn3)n2)CC1,-0.976,13.2,-3.37,-1,-3.02,3.55,20.4,12,6.38,18.2,-3.23
CCc1nc(C)c([C@H]2CN(C)C[C@@H]2C(=O)NCCc2cnccn2)[nH]1,-4.56,8.11,3.09,6.61,1.54,2.86,6.72,3.41,10.1,17.1,-3.65
CS(=O)(=O)NC[C@]12COC[C@H]1CN(C(=O)c1ccoc1)C2,-3.11,7.79,7.55,7.59,-1.87,4.52,10.6,21.3,5.29,11.5,-4.91
Cc1nn(C)c(N(C)C)c1CNCc1ccccc1CN(C)C,-1.22,24.1,-13.2,-7.18,-1.54,-6.24,15.9,-0.0229,1.04,2.53,-30.7
Cc1cccc(C2(NC(=O)CCN3C(=O)CCC3=O)CCCC2)c1,-5.83,12.7,-1.51,8.26,0.85,-2.28,4.83,0.0333,5.42,11.4,-4.64
CCc1ccc(CN2CCC3(CC2)CNC(=O)CO3)o1,-2.61,2.7,1.59,-0.0986,1.76,1.25,1.77,-14.2,2.97,-3.66,-0.389
Cc1cc(C(=O)N2CCCCC2c2nc(C)cs2)[nH]n1 (stereo unspecified),-4.07,5.2,0.468,-1.4,5.62,-4.27,-2.03,-9.54,4.85,12.2,84.3
NC(=O)NCC(=O)N1C[C@H]2CC[C@@H]1CN(C1Cc3ccccc3C1)C2,-3.92,10.8,-25.8,17.9,-0.88,-3.23,14,3.96,5.38,13.6,-4.63
COCCN1C[C@@H]2CN(c3ncccn3)C[C@@H]2C1=O,-4.06,2.7,0.915,-6.74,-0.586,-4.17,8.2,-19.7,76.2,-1.22,474
Cc1nc(C)n(CC2CCCCN2Cc2ncc(C(C)(C)C)o2)n1 (stereo unspecified),-2.22,31.2,-8,-3.37,5.62,-2.13,19.1,10.5,7.77,24.4,-10.7
